In the library only some 7.5% were active in any assay of this set; here they are far more common.
Rab9 prom act = Rab9 promoter activation; Huh7 Rab9 promoter-luciferase reporter, luminescence, 24 h; Potency, µM (doses to about 9.22 µM), usual class: activators; hit rate 2.8% among 320,000; AID 485297; also: nearly all actives have a fitted effect of over 60% in size
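Luminescence from Amplite-detected luciferase (10 minutes, ambient) reports Rab9 promoter activation. Before that, stable Rab9-luciferase Huh7 cells (1500/well, reduced-serum OP-MEM I plus 10% FBS) were exposed to compound for 24 hours at 37C.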
NPC1 prom act = activators of NPC1 promoter; Huh7 NPC1 promoter luciferase reporter, 24 h; AID 485313; hit rate 2.4% among 320,000; Potency, µM (top dose mostly 9.22 µM), usual class: activators; also: nearly all actives have a fitted effect of over 60% in size
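Readout is luciferase luminescence, reflecting NPC1 promoter activation in stably transfected Huh7 cells after 24 h compound exposure at 37 °C in reduced-serum medium with 10% FBS.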
Luc counter = Kinase-Glo luciferase inhibition (counter-screen) | AID 1379 | Potency, µM (titrated, usually from 38.3 µM), usual class: inhibitors | hit rate 0.28% among 200,000 | Kinase-Glo luciferase, ATP luminescence, 8 min | Q27757; also: nearly all actives have a fitted effect of over 60% in size
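Substrate mix (final 50 mM imidazole pH 7.2, 50 mM KCl, 7 mM MgCl2, 10 uM ATP, 0.01% Tween 20, 0.05% BSA) plus pin-tool compound, then Kinase-Glo detection mix; 8 min ambient, luminescence read.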
SMN2 splice up = SMN2 splice variant enhancement; HEK293 SMN2-luciferase splicing reporter, luminescence, 30-36 h; Potency, µM (series often up to 46.1 µM), usual class: activators; hit rate 2.8% among 210,000; AID 1458; also: nearly all actives have a fitted effect of over 55% in size
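HEK293 cells carry an SMN2 minigene-luciferase reporter in which exon 7 inclusion puts luciferase in frame. Cells were seeded at 2000 cells/well, attached for 10-12 hours, then exposed to compounds for 30-36 hours at 37C before ONE-Glo luminescence.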
FLuc modulator = counter-screen for miR-21 project: firefly luciferase inhibitors or activators; AID 588342; Potency, µM (doses to about 57.5 µM), usual class: inhibitors; purified FLuc, Km substrates, luminescence inhibition; P08659; hit rate 6.9% among 360,000; also: nearly all actives have a fitted effect of over 55% in size
Target sequence (P08659 whole entry, looked up): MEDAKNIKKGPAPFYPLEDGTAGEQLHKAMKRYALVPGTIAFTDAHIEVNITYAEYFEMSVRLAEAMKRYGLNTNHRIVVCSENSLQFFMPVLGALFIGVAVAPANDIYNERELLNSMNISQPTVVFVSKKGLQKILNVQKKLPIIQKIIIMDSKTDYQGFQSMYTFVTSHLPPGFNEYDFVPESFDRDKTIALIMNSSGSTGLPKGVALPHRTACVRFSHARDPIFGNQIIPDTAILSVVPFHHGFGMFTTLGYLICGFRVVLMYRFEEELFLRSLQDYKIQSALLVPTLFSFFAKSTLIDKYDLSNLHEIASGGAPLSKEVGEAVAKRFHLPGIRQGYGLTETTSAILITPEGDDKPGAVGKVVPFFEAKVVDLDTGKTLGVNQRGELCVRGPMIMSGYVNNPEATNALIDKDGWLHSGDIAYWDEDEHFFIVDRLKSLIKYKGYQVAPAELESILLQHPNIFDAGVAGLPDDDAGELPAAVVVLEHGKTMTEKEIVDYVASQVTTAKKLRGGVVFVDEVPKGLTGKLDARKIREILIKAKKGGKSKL
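Biochemical qHTS of compounds, final roughly 60 µM downward over six points, against 10 nM purified firefly luciferase using Km concentrations of substrates (10 uM D-luciferin, 10 uM ATP) in Tris acetate pH 7.5 buffer; luminescence output.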
ELG1 genotoxic = genotoxicity induction in ELG1-luciferase HEK293T cells; HEK293T ELG1-luciferase reporter, luminescence, 16 h; Potency, µM (titrated, usually from 46 µM), actives largely listed as activators; hit rate 1.3% among 330,000; also: nearly all actives have a fitted effect of over 60% in size
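Genotoxicity was scored as increased ELG1-luciferase reporter signal, measured by ONE-Glo luminescence (30 min, room temperature). Compound or vehicle exposure of the HEK293T reporter cells lasted 16 hr at 37°C.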
A number is an active result; i = inactive; ? = inconclusive; nt = no result given; [ ] = dose if it differs, or a comment. Calls follow the shape of the dose curve; as a rule, active = well fitted curve in the direction sought with a large enough effect; inconclusive = small, poorly fitted or top-dose-only effect, or another doubt; inactive = no such curve, though single readings can be large; an effect the other way counts as inactive or inconclusive.

SMILES	Rab9 prom act	NPC1 prom act	Luc counter	SMN2 splice up	FLuc modulator	ELG1 genotoxic
O=C(Nc1ccc(C(=O)O)cc1)Nc1cccc2ccccc12	i	i	nt	nt	?	i
COc1ccc(Nc2nc(C)cc(C)n2)cc1Cl	?	?	nt	nt	19µM	?
O=C(/C=C\c1ccccc1)Nc1nccs1	0.89µM	1.6µM	i	4µM	1.9µM	?
CCOc1ccc(-c2cc(-c3nc(-c4ccc(C)cc4)no3)[nH]n2)cc1	nt	nt	nt	nt	21µM	nt
Oc1c(C2=NCCNC(C(F)(F)F)=C2)ccc2ccccc12	2.24µM	2.82µM	i	11.2µM	4.78µM	9.2µM
Cc1nc2ccc(NC(=O)c3ccco3)cc2nc1C	?	i	i	i	?	i
Cc1ccc2oc(-c3ccc(C)c(NC(=O)/C=C/c4ccc(Cl)cc4)c3)nc2c1	nt	nt	nt	i	12µM	nt
COc1ccc(CNc2ccc(C(=O)O)cc2)cc1	i	i	i	i	7.6µM	i
O=C(c1ccco1)N1CCN(c2nc(-c3ccc(F)cc3)cs2)CC1	i	i	i	nt	24µM	i
COc1ccccc1CC(=N)N1C[C@@H]2C(=O)CCC(c3ccccc3)(c3ccccc3)[C@@H]2C1	nt	nt	i	nt	nt	nt
CCCCNc1nc(Oc2ccc(OCC)nn2)nc(N2CCOCC2)n1	nt	nt	nt	i	i	nt
NC(=O)COC(=O)c1cc(=O)[nH]c2ccccc12	i	i	nt	nt	i	i
COc1ccc(NC(=O)C(Cc2ccccc2)NS(=O)(=O)c2ccc3c(c2)CCN3C(C)=O)cc1 (stereo not drawn)	nt	nt	nt	i	i	nt
CC(C)(C)n1ncc2c(=O)n(Cc3ccccc3)cnc21	nt	nt	nt	nt	i	nt
NC(=O)c1ccsc1NC(=O)C1CCCCC1	i	i	i	i	i	i
O=C(CSc1oc(-c2ccco2)nc1S(=O)(=O)c1ccc(Cl)cc1)Nc1ccc(F)cc1	nt	nt	nt	i	i	nt
Cc1c(C(=O)Nc2cccc(F)c2)cnn1-c1ccccc1	1.41µM	1.58µM	nt	nt	6.01µM	?
COCCn1c(C)cc(O)c(C(c2ccccc2F)N2CCN(c3ccccc3)CC2)c1=O (stereo not drawn)	nt	nt	nt	nt	i	nt
Cc1ccccc1-c1nnc(SCC(=O)Nc2cccnc2Cl)o1	nt	nt	nt	nt	nt	2.1µM
CCc1sc(Nc2cccc(Cl)c2C)nc1-c1cc2cccc(OC)c2oc1=O	nt	nt	nt	nt	i	nt
NS(=O)(=O)c1ccc(NC(=O)/C=C/c2cccs2)cc1	i	i	nt	nt	i	i
Cc1ccc(NC(=O)c2cc(-c3ccc4c(c3)OCO4)on2)cc1C	i	i	nt	nt	i	?
Cc1ccc(/C=C/C(=O)Nc2ncc(C)s2)o1	2.8µM	3.5µM	i	3.2µM	1.9µM	?
C/C(=N\NC(=O)c1ccccc1O)c1cccc(NC(=O)c2ccccc2)c1	i	i	nt	nt	11µM	i
CCC1CN(C(=O)N2CCC(C(=O)Nc3cc(C)ccc3C)CC2)c2ccccc2O1 (stereo not drawn)	nt	nt	nt	nt	i	nt
SMILES	Rab9 prom act	NPC1 prom act	Luc counter	SMN2 splice up	FLuc modulator	ELG1 genotoxic
O=C(O)c1ccc(N/N=C/c2cc3ccccc3nc2Cl)cc1	2µM	1.41µM	nt	nt	0.757µM	?
CC(C)C[C@@H](CC(=O)N[C@@H](CCCN)CC(=O)N[C@@H]1CCCC[C@H]1C(=O)N[C@H](CC(=O)N[C@@H](CCC(=O)O)CC(=O)O)CC(C)C)NC(=O)[C@@H]1CNCC[C@H]1N	nt	nt	i	i	nt	nt
COc1ccc(CNC(=O)C2(c3cccs3)CCOCC2)cc1	nt	nt	nt	nt	i	nt
CCOc1ccc2nc(NC(=O)C34CC5CC(CC(NC(C)=O)(C5)C3)C4)sc2c1	i	i	nt	nt	?	i
S=C(Nc1cccc2ccccc12)NC1CCCCC1	?	i	i	?	19µM	?
CCc1ccccc1NC(=O)c1cc(S(=O)(=O)N2CCCC2)cn1C	nt	nt	nt	nt	i	nt
CS(=O)(=O)N1CCN(c2ccc(NC(=O)c3ccc([N+](=O)[O-])o3)cc2)CC1	2.2µM	?	nt	nt	i	?
Cc1ccc(C)c(N2CCN(S(=O)(=O)c3cc(Br)cc4c3N(C(=O)C3CC3)CC4)CC2)c1	nt	nt	nt	i	i	nt
Cc1nonc1CN(C)C(=O)c1cc(COc2ccc(F)cc2Cl)on1	i	i	nt	nt	?	i
CCCCOC(=O)c1ccc(NC(=O)c2ccoc2C)cc1	?	i	i	?	?	20.6µM
COc1ccc(NC(=O)N2CC3(CCN(C(=O)c4ccco4)CC3)C2)cc1	nt	nt	i	i	nt	nt
COc1ccc(OC)c(CCNC(=O)CCCn2c(=O)c3cccn3c3ccccc32)c1	nt	nt	nt	nt	i	nt
CCN(CC)S(=O)(=O)c1cc(-c2onc(C)c2C)ccc1OC	nt	nt	nt	nt	i	nt
CCCc1ccc2oc(C(=O)N(C)Cc3nccs3)c(C)c2c1	?	?	nt	nt	15µM	23µM
Cc1ccc(C(=O)N=c2sccn2C)cc1S(=O)(=O)N1CCOCC1	1.41µM	3.98µM	nt	nt	?	?
Cc1ccc(C)c(NC(=O)CSc2nnc(-c3ccccc3)n2N)c1	i	i	i	i	i	i
O=C(O)c1ccc(N/N=C/c2cccc3nccnc23)cc1	?	?	nt	nt	6.75µM	i
Cc1noc(NS(=O)(=O)c2ccc(N/C=C/C(=O)c3ccc(F)cc3)cc2)c1C	i	i	i	i	21µM	i
COCCCN1C(=O)c2ccc(C(=O)NCCc3ccccc3)cc2C1=O	?	i	nt	nt	6µM	?
Cc1csc2ncc(C(=O)Nc3ccccc3Cl)c(=O)n12	3.16µM	?	nt	nt	i	?
O=C(CCn1c(=O)c2cccn2c2cccnc21)N1CCN(c2ccccc2)CC1	nt	nt	nt	nt	i	nt
CCOc1ccc(N/C=C/C(=O)c2ccc3ccccc3c2)c([N+](=O)[O-])c1	2µM	2µM	i	2.5µM	0.85µM	i
Cc1nc2ccccn2c1C(=O)Nc1ccc2c(c1)OCCO2	?	?	i	7.1µM	12µM	?
Cc1ccc2nc(SCC(=O)Nc3ccc4c(c3)OCCO4)[nH]c2c1	i	i	i	i	15.1µM	i
O=c1oc(CCCO)cc2ccc(C#Cc3cccnc3)cc12	nt	nt	nt	nt	nt	i
SMILES	Rab9 prom act	NPC1 prom act	Luc counter	SMN2 splice up	FLuc modulator	ELG1 genotoxic
O=C(CCc1ccccc1)Nc1ccc2ccccc2n1	1.12µM	3.16µM	i	12.6µM	6.75µM	?
Cc1ccc(C)c(C2=NNC(=NCc3ccccc3)SC2)c1	i	i	i	i	i	i
CCCC/C=C/C(NC(=O)c1ccc(C(F)(F)F)cc1)c1ccccc1 (stereo not drawn)	nt	nt	i	i	nt	nt
CC(C)N1C(=O)CN(C2CCCCCC2)C(=O)C1c1ccccc1F (stereo not drawn)	?	3.5µM	i	i	i	?
COc1ccccc1C(=O)Nc1nc2ccc(S(C)(=O)=O)cc2s1	?	i	i	i	?	i
COc1cc(-c2[nH]ncc2CN2CCSCC2)cc(OC)c1OC	i	i	nt	nt	i	18.3µM
COc1ccccc1NC(=O)c1cnc(SCC(=O)N2CCOCC2)n(C)c1=O	nt	nt	nt	nt	7.6µM	nt
COc1ccc(-c2cc(C(=O)NCC3CCCO3)c3ccccc3n2)c(OC)c1 (stereo not drawn)	i	i	nt	nt	i	i
NCCC[C@@H](CC(=O)N[C@@H]1CCCC[C@H]1C(=O)N[C@H](CC(=O)N[C@@H](CCC(=O)O)CC(=O)O)Cc1c[nH]c2ccccc12)NC(=O)C[C@H](CO)NC(=O)[C@@H]1CCCC[C@H]1N	nt	nt	i	i	nt	nt
COc1ccc(CNC(=O)CCNS(=O)(=O)c2ccc3c(c2)CCCC(=O)N3)cc1	nt	nt	nt	nt	i	nt
